# Source: PubChem BioAssay (several laboratories)
# This excerpt belongs to a sample that is enriched for hits.
# D1 allo mod: D1 dopamine receptor (human) allosteric modulation | P21728 | HEK293 D1, CRE-luciferase, dopamine EC30 potentiation; actives deviate in either direction | B-score at 10 µM | AID 641 | 58,000 tested, 5.9% active;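 active = luminescence count or its row- and column-corrected plate score outside the 99.7% band of the plate's sample wells, on either side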
# FXIa mix inh: factor XIa (human) inhibition, mixture screen | P03951 | inhibition, % at 5 µM | purified FXIa, fluorogenic substrate, pooled mixtures | AID 680 | 62,000 tested, 0.19% active;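 note: each value is inhibition by a whole ten-compound pool holding the compound; 0% = enzyme with no mixture and 100% = wells lacking enzyme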
# FXIIa inh mix: factor XIIa (human) inhibition, mixture screen; purified FXIIa, fluorogenic substrate, pooled mixtures; inhibition, % at 5 µM; 62,000 tested, 0.2% active; AID 684; P00748;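 note: 0% = enzyme without compound and 100% = no enzyme blank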
# HePTP inhibitor: inhibitors of human HePTP phosphatase; P35236; recombinant HePTP phosphatase activity, OD absorbance; inhibition, % at 20 µM; 110,000 tested, 0.64% active; in the data active = inhibition above about 50%;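 note: plate controls were vehicle for no effect and reference inhibitor for full effect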
# Calb biofilm kill: kills Candida albicans biofilms; C. albicans biofilm + clotrimazole, Alamar Blue; inhibition, % at 6 µM; 85,000 tested, 0.14% active;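 active = inhibition above 20%; inactive = inhibition below 20%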;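 note: preformed 24 hr biofilms exposed to compound for 48 hr; 0% = biofilm without compound and 100% = blank killed by clotrimazole plus chlorhexidine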
# TNAP act mid DEA: activates human TNAP at intermediate phosphate acceptor concentration; P05186; purified TNAP, CDP-star luminescence, 100 mM DEA, 30 min; stronger effect = higher value; scale: 0 levamisole-inhibited, 1 vehicle-only enzyme; activation factor at 20 µM; 64,000 tested, under 10 active; AID 813;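 active = activation factor of at least 2 at 20 µM, relative to controls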
# Target sequence (P05186 whole entry, looked up): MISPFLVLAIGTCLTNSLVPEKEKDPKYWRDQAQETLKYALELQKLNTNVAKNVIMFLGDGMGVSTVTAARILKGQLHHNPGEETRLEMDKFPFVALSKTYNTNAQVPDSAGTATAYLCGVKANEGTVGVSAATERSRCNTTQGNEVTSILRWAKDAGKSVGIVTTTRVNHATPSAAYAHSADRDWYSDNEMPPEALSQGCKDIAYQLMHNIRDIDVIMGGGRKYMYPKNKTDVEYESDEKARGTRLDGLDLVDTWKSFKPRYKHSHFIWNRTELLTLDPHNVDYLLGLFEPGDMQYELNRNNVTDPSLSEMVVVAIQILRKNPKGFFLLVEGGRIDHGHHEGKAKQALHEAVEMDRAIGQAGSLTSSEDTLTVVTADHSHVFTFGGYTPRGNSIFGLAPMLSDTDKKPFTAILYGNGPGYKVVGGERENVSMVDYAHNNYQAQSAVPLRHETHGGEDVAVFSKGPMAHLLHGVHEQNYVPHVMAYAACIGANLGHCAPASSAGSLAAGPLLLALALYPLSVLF
# D1 mod confirm: D1 receptor (human) allosteric modulation, confirmed; luminescence at 10 µM; HEK293 D1 CRE-luciferase, dopamine EC30 potentiation; stronger effect = higher value; 2,200 tested, 88% active; shares compounds with D1 allo mod; AID 642;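 active = luminescence in either of two replicates above the same-plate mean plus 3 SD of the low-dose dopamine control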
# D1 ag no DA: secondary test of D1 modulators: activity without dopamine; 1,900 tested, 0.8% active; luminescence at 10 µM; shares compounds with D1 allo mod; HEK293 D1 CRE-luciferase, luminescence, no dopamine; stronger effect = higher value; in the data active = luminescence above about 3900
# Isoprot counter: counter-screen for D1 modulators: isoproterenol response in HEK293 cells; shares compounds with D1 allo mod; HEK293 D1 CRE-luciferase, isoproterenol EC30 counter-screen; stronger effect = higher value; luminescence at 10 µM; 2,200 tested, 63% active;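 active = luminescence in either replicate above plate mean of wells with a partly effective reference agonist dose plus 3 SD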;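 note: isoproterenol raises cAMP through native beta-adrenoceptor Gs so signal bypasses D1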
# * = called active by the depositor; x = no result given. Cut-off read from the data, not from the text of the source, unless noted: active = inhibition above about 20% (passing the limit was not always enough); inactive = the rest.
SMILES,D1 allo mod,FXIa mix inh,FXIIa inh mix,HePTP inhibitor,Calb biofilm kill,TNAP act mid DEA,D1 mod confirm,D1 ag no DA,Isoprot counter
c1ccc(-c2nnc(-c3ccccc3)o2)cc1,x,x,x,x,6.6,x,x,x,x
C=CCNc1sc(C(=O)c2cccs2)c(N)c1C#N,16.3*,3.8,11.4,5.4,x,0.9,22248*,1616,3772*
O=c1[nH]c(/C=C/c2ccco2)nc2ccccc12,x,x,x,11.4,x,x,x,x,x
Nc1nc(Cl)nc2c1ncn2[C@H]1C[C@H](O)[C@@H](CO)O1,7.51*,4.0,4.5,7.2,6.8,0.7,10544*,1496,3904*
O=C(Nc1nc(-c2ccc(Cl)cc2)cs1)C12CC3CC(CC(C3)C1)C2,x,x,x,2.7,x,x,x,x,x
COc1ccc(OC)c(C2/C(=C(\O)c3ccc4c(c3)OCCO4)C(=O)C(=O)N2CCCN(C)C)c1 (stereo unspecified),1.54,9.5,4.5,2.9,x,0.9,x,x,x
CCOc1cc(-c2cc(-c3ccc(N)cc3)nc(N)c2C#N)ccc1O,8.59*,-13.2,5.9,3.4,2.1,0.9,19856*,1656,11240*
O=C(/C=C\c1ccccc1)Nc1ccc(Cl)c(-c2nc3ccccc3o2)c1,x,x,x,4.9,x,x,x,x,x
C=C(Br)Cn1c(CC)nc2ccccc21,x,x,x,x,5.8,x,x,x,x
O=C(NCc1ccccc1)NC1CCCCC1,-0.596,2.0,-8.9,2.0,9.0,1,x,x,x
N#Cc1c(N2CCN(C(=O)c3ccco3)CC2)nc(-c2ccccc2)c2c1CCCC2,2.78*,-5.4,1.6,1.6,x,0.9,13716*,1492,4224*
CCCOc1ccc(/C=C/C(=O)Nc2c(C)cccc2C(C)C)cc1OC,x,x,x,6.1,x,x,x,x,x
COc1ccc(C(=O)NCC2(c3ccc(OC)c(OC)c3)CCCC2)cc1,x,x,x,-3.2,x,x,x,x,x
O=[N+]([O-])c1ccc(C2Nc3c(I)cccc3C3C=CCC32)cc1 (stereo unspecified),x,x,x,-1.9,x,x,x,x,x
O=C(Nc1nc(-c2ccc(-c3ccccc3)cc2)cs1)C1CC1,x,x,x,-5.3,x,x,x,x,x
CCOC(=O)c1c(-c2cccs2)csc1NC(=O)CSc1ncn[nH]1,3.35*,8.3,-1.6,6.2,2.7,1.1,11080*,2064,3016
CCC(C)NC(=O)CS(=O)Cc1nc(-c2cccc(C)c2)oc1C (stereo unspecified),4.54*,-11.0,11.5,6.3,6.0,1,5396,1376,2376
Cc1nc2c(cc(Oc3ccc(S(=O)(=O)N4CCOCC4)cn3)c3ccsc32)s1,8.47*,-0.1,-0.9,5.0,2.2,0.9,12244*,1860,3524*
CCC(=O)N1CCc2cc(S(=O)(=O)N3CCN(c4ccccn4)CC3)ccc21,2.66*,21.8,3.6,8.3,5.9,1,13196*,1512,3696*
CC(=O)N1CCc2cc(C(=O)CN3CCC(C)CC3)ccc21,0.0734,0.6,-19.1,1.6,0.9,0.9,x,x,x
COc1ccc(OCc2nnc3n2N=C(c2ccc(OC)cc2)CS3)cc1,9.69*,10.8,-7.1,5.2,3.6,0.9,13236*,x,4800*
CCC(=O)Nc1cc2c(cc1C(=O)c1ccccc1)OCCO2,13.4*,4.7,7.4,4.6,x,0.9,15532*,x,3412*
Cn1ccnc1Sc1nc(Nc2cccc(Cl)c2)nc(N2CCOCC2)n1,8.38*,2.1,12.5,8.0,1.9,1,15596*,1596,5272*
COc1cc2c(cc1OC)C(C)N(C(=O)c1cc3n(n1)C(C(F)(F)F)CC(c1ccco1)N3)CC2 (stereo unspecified),5.98*,-4.7,-1.0,16.3,2.5,0.8,12888*,1708,4328*
CCOc1ccc(C2CC(=O)NC(SCc3ccccc3)=C2C#N)cc1OC (stereo unspecified),x,x,x,-2.8,x,x,x,x,x
CCOc1ccccc1NC(=O)c1c(NC(=O)c2ccccc2Br)sc2c1CCCC2,x,x,x,-1.2,x,x,x,x,x
CCn1cc(C(=O)N2CCN(Cc3ccc4c(c3)OCO4)CC2)c(=O)c2ccc(C)nc21,x,x,x,x,4.9,x,x,x,x
CCOC(=O)c1nn(-c2ccccc2)c(C#N)c1NC(=O)c1nn(CC)cc1Br,4.28*,9.7,9.5,8.9,-1.9,0.9,8684*,x,2864*
